From PubChem
SNCA expr inh: SNCA gene expression inhibition; HEK-293 SNCA-luciferase knock-in, luminescence, 24 h; Potency, µM (top dose mostly 57.2 µM), for inactives: at the top dose activity change, negative = inhibition, usual class: inhibitors; hit rate 0.17% among 140,000; AID 1671194;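 also: potency is read from the fitted curve at half-maximal effect; plate controls were DMSO cells for no effect and cell-free wells for full effect; nearly all actives have a fitted effect of over 45% in size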
KDM5B inh: blocks human KDM5B histone demethylase activity; Q9UGL1; KDM5B demethylase, FDH-coupled NADH fluorescence (FDH is formaldehyde dehydrogenase); Potency, µM (highest dose often 57.7 µM), hits mostly inhibitors; hit rate 2.6% among 220,000; also: potency is read from the fitted curve at half-maximal effect; 0% is about no effect; nearly all actives have a fitted effect of over 70% in size
Target sequence (Q9UGL1 whole entry, looked up): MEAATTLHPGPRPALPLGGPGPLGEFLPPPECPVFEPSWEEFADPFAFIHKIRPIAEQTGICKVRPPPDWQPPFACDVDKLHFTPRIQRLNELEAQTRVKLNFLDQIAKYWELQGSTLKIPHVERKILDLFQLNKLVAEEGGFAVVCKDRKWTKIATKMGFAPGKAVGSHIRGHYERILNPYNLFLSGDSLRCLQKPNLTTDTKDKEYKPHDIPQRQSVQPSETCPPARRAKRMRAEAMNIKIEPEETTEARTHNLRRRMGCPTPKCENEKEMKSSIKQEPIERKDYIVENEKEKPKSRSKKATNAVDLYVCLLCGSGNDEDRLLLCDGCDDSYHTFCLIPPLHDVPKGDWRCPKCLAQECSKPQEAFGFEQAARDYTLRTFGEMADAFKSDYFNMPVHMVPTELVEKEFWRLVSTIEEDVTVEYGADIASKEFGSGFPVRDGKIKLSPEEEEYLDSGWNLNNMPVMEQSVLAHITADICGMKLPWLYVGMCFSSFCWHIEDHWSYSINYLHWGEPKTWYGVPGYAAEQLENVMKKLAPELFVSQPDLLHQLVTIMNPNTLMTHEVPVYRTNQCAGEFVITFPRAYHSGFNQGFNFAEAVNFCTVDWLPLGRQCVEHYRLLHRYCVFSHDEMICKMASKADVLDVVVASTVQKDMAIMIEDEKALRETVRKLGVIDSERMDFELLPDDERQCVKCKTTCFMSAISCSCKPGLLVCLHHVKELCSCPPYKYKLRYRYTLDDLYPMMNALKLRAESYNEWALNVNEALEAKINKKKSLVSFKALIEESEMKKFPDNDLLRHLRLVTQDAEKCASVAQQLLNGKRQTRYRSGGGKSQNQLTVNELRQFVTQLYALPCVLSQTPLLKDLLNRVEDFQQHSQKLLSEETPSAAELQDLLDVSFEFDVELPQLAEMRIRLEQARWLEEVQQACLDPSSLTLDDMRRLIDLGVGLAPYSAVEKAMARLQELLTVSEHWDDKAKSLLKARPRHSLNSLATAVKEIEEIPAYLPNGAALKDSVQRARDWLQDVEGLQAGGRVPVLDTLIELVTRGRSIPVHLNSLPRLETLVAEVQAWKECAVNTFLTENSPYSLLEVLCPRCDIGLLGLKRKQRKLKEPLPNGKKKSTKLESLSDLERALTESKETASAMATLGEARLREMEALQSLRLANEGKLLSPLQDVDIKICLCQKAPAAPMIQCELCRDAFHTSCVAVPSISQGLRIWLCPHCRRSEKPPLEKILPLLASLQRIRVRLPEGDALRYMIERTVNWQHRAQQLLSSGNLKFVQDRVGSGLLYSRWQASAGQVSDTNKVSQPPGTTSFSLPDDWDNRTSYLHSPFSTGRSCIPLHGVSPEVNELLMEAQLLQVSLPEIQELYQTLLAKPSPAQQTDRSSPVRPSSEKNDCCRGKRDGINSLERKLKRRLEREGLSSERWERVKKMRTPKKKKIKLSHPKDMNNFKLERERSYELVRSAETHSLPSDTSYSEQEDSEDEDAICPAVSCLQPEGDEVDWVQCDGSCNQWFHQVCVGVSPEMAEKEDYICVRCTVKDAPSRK
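Coupled FDH/NAD⁺ fluorescence readout. KDM5BΔAP 200 nM final; compound titration, 10 min RT preincubation; substrate mix 12.5 µM H3K4me3, 25 µM 2-OG, 50 µM Fe(II), 100 µM ascorbate, 0.25 mM NAD⁺, 0.25 U/mL FDH; ΔRFU over 30 min.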
IP6K1 inhibitor: blocks human inositol hexakisphosphate kinase 1; Q92551; IP6K1 kinase, ADP-Glo luminescence, 2 h; active compounds read low; activity change, % (series mostly up to about 58 µM); hit rate 0.81% among 140,000; AID 1645851; in the data active = activity change below about -25%; also: % is scaled to controls: 0 for no effect and ±100 for the full control effect
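ADP-Glo luminescence measures ADP made by human IP6K1 during a 2 h RT reaction with ATP/IP6 (mix at 1.3 mM/130 uM); top library doses 57.5 and 19.1 uM final.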
SNCA viab count: counter-screen for SNCA expression inhibitors: cell viability | HEK-293-SNCA-luc viability, GF-AFC fluorescence, 24 h | Potency, µM (series often up to 57.1 µM), for the others: top-dose activity change, negative = cytotoxicity, most hits filed as cytotoxic | hit rate 0.12% among 150,000 | AID 1671193;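 also: potency is read from the fitted curve at half-maximal effect; 0% = DMSO-treated cells and -100% = medium-only wells without cells; nearly all actives have a fitted effect of over 30% in size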
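Cytotoxicity counterscreen: after 24 h compound treatment of genome-edited SNCA-luciferase HEK-293 cells, live-cell protease substrate GF-AFC read by fluorescence after 30 min; activity scaled between DMSO (0%) and medium-only (-100%), curves Hill-fitted.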
The depositor's hits bear a star; i = inactive; ? = inconclusive; nt = not tested or not shown; [ ] = dose if it differs, or a comment. The list is not random: actives were taken first. Their share in the collection is about 2.8%. Unless noted, calls follow the shape of the dose curve; as a rule, active = well fitted curve in the direction sought with a large enough effect; inconclusive = small, poorly fitted or top-dose-only effect, or another doubt; inactive = no such curve, though single readings can be large; an effect the other way counts as inactive or inconclusive.

SMILES | SNCA expr inh | KDM5B inh | IP6K1 inhibitor | SNCA viab count
CCS(=O)(=O)N1C[C@@H]2CN(Cc3coc(C)n3)C[C@]2(C(=O)O)C1 | 36.7% | i | 0.5 | ?
COc1ccc(-c2nc3c(C)cccc3cc2CN2CCC[C@H]2CO)cc1OC | -4.4% | 25.1µM* | -7.2 | ?
Cc1cccc(NC(=O)c2ccccc2NC(=O)CSc2nnc(-c3ccncc3)n2C2CC2)c1 | nt | i | nt | nt
CC(=O)Oc1c(-c2ccc(NC(=O)C(C)C)cc2)c(-c2ccc(F)cc2)nn1-c1ccc(F)cc1 | 0.7% | ? | 2.1 | 6.4%
Oc1ccc(NCc2ccc(OCc3ccccc3)cc2)cc1 | 6.7% | ? | -0.7 | -14.9%
COCCNc1ncccc1-c1noc([C@@H]2CCCN2Cc2ccc(C(=O)O)cc2)n1 | 15.2%[87.6 µM] | 35.5µM* | 10.8 | 2.4%[87.6 µM]
CCc1ccc(Nc2ncncc2-c2nc(-c3ccccc3)no2)cc1 | ? | i | -6.1 | 1.6%
c1csc(CNc2cc(-c3ccoc3)ncn2)c1 | -5.2% | nt | nt | 5.9%
O=S(=O)(N[C@@H]1C[C@H](Cn2cc(-c3cccnc3)nn2)[C@@H](O)[C@H]1O)c1ccccc1 | 2.3% | ? | 2.6 | 6.1%
Cc1noc(C)c1S(=O)(=O)N1CCCC2(C1)Nc1cccnc1NC2=NC1CCCC1 (configuration not stated) | -7.7% | 22.4µM* | 0.0 | -9.8%
Cc1ccc(CCNC(=O)C2CCCN(Cc3nc(-c4cccc(Cl)c4)oc3C)C2)cc1 (configuration not stated) | 5.7% | i | -6.0 | 8.9%
Cc1cc(OCC(=O)N2CCCCC2CCN2CCCCCC2)ccc1Cl (configuration not stated) | nt | i | nt | nt
COCC(=O)Nc1ccc(-c2c(-c3ccccc3OC)nn(-c3ccc(C)cc3)c2OC(C)=O)cc1 | 10.0% | 22.4µM* | 21.5 | 12.1%
O=C(O)c1ccc2[nH]ncc2c1 | nt | i | nt | nt
COc1ccc(-c2cc(N3CCCN(C(=O)c4cccc5[nH]ccc45)CC3)n[nH]2)cc1 | 27.0% | 28.2µM* | 12.5 | -7.8%
CN1CCN(c2ccc3ncn(-c4cccnc4)c(=O)c3n2)CC1 | 33.2%[87.6 µM] | 35.5µM* | 23.3 | -8.8%[87.6 µM]
CC1=C[C@@H](CN2CCN(c3cnccn3)CC2)[C@H](C(C)C)C[C@H]1Cc1nnc(-c2cccnc2)o1 | ? | 31.6µM* | 12.8 | -26.9%
Cc1noc(-c2ccc(OC(F)(F)F)cc2)c1C(=O)NCCC(c1ccccc1)c1ccccc1 | 27.4% | ? | 0.3 | 18.2%
COc1cccc(-c2ccc(C(=O)NCCNC(=O)C3CC3)cc2)c1 | nt | nt | -11.3 | nt
COc1ccc(Cc2nc3nccc(-c4ccc(F)cc4OC)n3n2)cc1 | 6.9% | 17.8µM* | -8.4 | 8.1%
O=C1c2oc3ccccc3c(=O)c2C(c2cccc(O)c2)N1Cc1ccc(F)cc1 (configuration not stated) | -20.0% | i | 2.5 | -17.5%
COCCN1CCC(CNc2nccc(-c3ccccn3)n2)C1 (configuration not stated) | 11.6% | 28.2µM* | 47.1 | 10.1%
CN(C)S(=O)(=O)n1cc(/C=C(\NC(=O)c2ccccc2F)C(=O)NCCCn2ccnc2)c2ccccc21 | -1.9% | i | 7.1 | -2.5%
N#Cc1ccc(CNC(=O)[C@@H]2Cc3nc[nH]c3CN2C(=O)NC2CCCCC2)cc1 | -17.0%[87.6 µM] | i | 6.3 | -9.0%[87.6 µM]
CN(C)CCOCC1(C)COc2ccc(C(=O)NCc3ccc(F)cc3)cc2N1 (configuration not stated) | -8.5%[87.6 µM] | 39.8µM* | -11.1 | 10.1%[87.6 µM]
SMILES | SNCA expr inh | KDM5B inh | IP6K1 inhibitor | SNCA viab count
COc1cc2c(cc1CN1CCN(c3ccc(C#N)cc3)C(=O)C1)CCC2 | -8.8% | 31.6µM* | 0.0 | -10.5%
COc1ccc(-c2nc3c(c(=O)[nH]2)CCN(C(=O)Nc2ccc(C)cc2C)C3)cc1 | -6.4% | 25.1µM* | 14.7 | -8.9%
COc1ccc(Nc2nc3ccccc3nc2NS(=O)(=O)c2cccc(C)c2)c(OC)c1 | nt | i | nt | nt
COC(=O)CC(NS(=O)(=O)c1cccs1)c1ccc2c(c1)OCO2 (configuration not stated) | nt | i | nt | nt
CCCCN1CCN(C(=O)CCc2cc3ccc(C)cc3[nH]c2=O)CC1 | 2.3% | i | 18.6 | 12.5%
COc1ccc(-c2cc3c(=O)n(CCNC(=O)c4cccc5[nH]ccc45)ccn3n2)cc1 | 76.5% | 22.4µM* | -6.3 | -14.0%
